Consider 14 compounds from PubChem BioAssay (NCI).

About 83,000 compounds went through this panel and 20% of them were active in at least one assay; those are over-represented in the sample as a whole.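 Assay: single dose, 48 h. Readout: percent growth (0 = no net growth; negative = cell death). Active: <10.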 Unmarked numbers belong to inactive results. Activity calls are given as the source filed them.

Some test systems named below: SR leukemia; RPMI-8226 leukemia; OVCAR-8 ovarian; OVCAR-5 ovarian; OVCAR-4 ovarian; SK-OV-3 ovarian; IGROV1 ovarian; OVCAR-3 ovarian; HS 578T breast; NCI/ADR-RES ovarian.
Common to all, as to experiment: NCI-60 one-dose screen, 48 h (100 = growth as untreated, 0 = no growth, -100 = all killed)
What all share (details): 10 µM unless noted

As to `CCN(CC)CCOC(=O)Nc1c(C(C)C)cccc1C(C)C`, the growth in the assay on SR leukemia was 101%; in the assay on RPMI-8226 leukemia it was 105%; in the assay on OVCAR-8 ovarian it was 102%; in the assay with OVCAR-5 ovarian, 104%; in the assay with OVCAR-4 ovarian, 108%; in the assay on SK-OV-3 ovarian it was 95.7%. In addition, the growth in the assay with IGROV1 ovarian is 100%; with OVCAR-3 ovarian, 114%; with HS 578T breast, 105%; in the assay with NCI/ADR-RES ovarian, 113%.

On to `CCOc1ccc(C(=O)O)cc1`, for which the growth in the assay with SR leukemia was 99.4%; with RPMI-8226 leukemia, 103%; in the assay with OVCAR-8 ovarian, 106%; in the assay with OVCAR-5 ovarian, 105%; in the assay with OVCAR-4 ovarian, 103%; in the assay on SK-OV-3 ovarian, 98.8%. The growth is 113% in the assay with IGROV1 ovarian, 115% in the assay with OVCAR-3 ovarian, 95.3% with HS 578T breast and 105% in the assay with NCI/ADR-RES ovarian.

As for `CCc1ccccc1C(=O)N(CC)CC`, the growth with SR leukemia was 96.3%; with RPMI-8226 leukemia it was 103%; with OVCAR-8 ovarian, 105%; with OVCAR-5 ovarian, 99.4%; in the assay with OVCAR-4 ovarian, 108%; with SK-OV-3 ovarian, 118%. In addition, the growth in the assay on IGROV1 ovarian was 103%; in the assay on OVCAR-3 ovarian, 110%; in the assay on HS 578T breast, 110%; in the assay on NCI/ADR-RES ovarian, 109%.

As to `OCC1CCC(O)C(CO)N1` (stereo not given), the growth in the assay with SR leukemia is 101%; in the assay with RPMI-8226 leukemia, 83.7%; in the assay with OVCAR-8 ovarian it was 112%; in the assay with OVCAR-5 ovarian it was 88.4%; in the assay on OVCAR-4 ovarian, 94.6%; in the assay on SK-OV-3 ovarian, 118%. For the same compound, the growth in the assay on IGROV1 ovarian was 110%; in the assay on OVCAR-3 ovarian, 107%; in the assay with NCI/ADR-RES ovarian it was 118%.

Take `C=CCC(OC(C)=O)c1ccc(OC)c(OC)c1` (stereo not given): the growth with SR leukemia was 35.3%; with RPMI-8226 leukemia it was 97.1%; in the assay with OVCAR-8 ovarian, 96.7%; with OVCAR-5 ovarian, 113%; in the assay with OVCAR-4 ovarian it was 118%; in the assay with SK-OV-3 ovarian, 126%. The growth in the assay on IGROV1 ovarian was 96.6%; in the assay on OVCAR-3 ovarian, 111%; with NCI/ADR-RES ovarian, 116%.

On to `O=C1C=CC(=O)C2=C1CCCC2`, for which the growth is 68.1% in the assay with SR leukemia; 72.4% in the assay with RPMI-8226 leukemia; 95.1% in the assay with OVCAR-8 ovarian; 108% in the assay on OVCAR-5 ovarian; 88% in the assay on OVCAR-4 ovarian; 89.4% with SK-OV-3 ovarian. The values for the growth with IGROV1 ovarian, in the assay on OVCAR-3 ovarian and in the assay with NCI/ADR-RES ovarian were 80.5%, 89% and 94.8%, respectively.

Consider `S=C(NCc1ccccc1)N1CCC(CCCC2CCN(C(=S)NCc3ccccc3)CC2)CC1`, for which the growth is 93.2% with SR leukemia; 75.5% in the assay with RPMI-8226 leukemia; 96.4% with OVCAR-8 ovarian; 121% in the assay with OVCAR-5 ovarian; 76.9% with OVCAR-4 ovarian; 100% with SK-OV-3 ovarian. For the same compound, the growth in the assay with IGROV1 ovarian is 117%; with OVCAR-3 ovarian, 95%; in the assay on HS 578T breast, 108%; in the assay on NCI/ADR-RES ovarian, 99.3%.

As for `C1C[S+]2CC[S+]1CC2`, the growth with SR leukemia is 101%; with RPMI-8226 leukemia, 95.1%; in the assay with OVCAR-8 ovarian, 96%; in the assay with OVCAR-5 ovarian, 107%; in the assay on OVCAR-4 ovarian it was 115%; with SK-OV-3 ovarian, 100%. For the same compound, the growth is 106% in the assay on IGROV1 ovarian, 102% in the assay on OVCAR-3 ovarian, 108% in the assay with HS 578T breast and 99.3% in the assay on NCI/ADR-RES ovarian.

With `COc1ccc2c(c1)Nc1ccccc1S2`, the growth with SR leukemia is 118%; in the assay with RPMI-8226 leukemia, 95.4%; in the assay on OVCAR-8 ovarian it was 102%; in the assay with OVCAR-5 ovarian, 106%; with OVCAR-4 ovarian it was 91.4%; with SK-OV-3 ovarian it was 111%. Besides, the growth in the assay on IGROV1 ovarian was 103%; in the assay with OVCAR-3 ovarian, 113%; in the assay with NCI/ADR-RES ovarian it was 111%.

`Cc1cc(CO)c(O)c(CO)c1`: the growth in the assay on SR leukemia is 77.8%; with RPMI-8226 leukemia, 91%; with OVCAR-8 ovarian, 105%; in the assay with OVCAR-5 ovarian it was 101%; in the assay with OVCAR-4 ovarian, 122%; with SK-OV-3 ovarian, 106%. Further, the figures for the growth in the assay on IGROV1 ovarian, in the assay with OVCAR-3 ovarian and with NCI/ADR-RES ovarian were 108%, 113% and 96.1%, respectively.

Consider `FC(F)(F)c1cc(NC2=NCCN=C(Nc3cc(C(F)(F)F)cc(C(F)(F)F)c3)SS2)cc(C(F)(F)F)c1`, for which the growth with SR leukemia is 1.94% (active); with RPMI-8226 leukemia, 6.78% (active); in the assay on OVCAR-8 ovarian it was 48.6%; with OVCAR-5 ovarian it was 102%; with OVCAR-4 ovarian, 65.8%; in the assay on SK-OV-3 ovarian it was 79.5%. The growth in the assay on IGROV1 ovarian is 49.7%; with OVCAR-3 ovarian it was 25.8%; with HS 578T breast, 79.3%; with NCI/ADR-RES ovarian it was 59.6%.

On to `CC(=O)c1ccc(C)cc1`, for which the growth in the assay on SR leukemia was 112%; in the assay with RPMI-8226 leukemia, 113%; in the assay with OVCAR-8 ovarian, 108%; in the assay on OVCAR-5 ovarian, 104%; in the assay on OVCAR-4 ovarian, 112%; in the assay with SK-OV-3 ovarian it was 121%. The growth in the assay on IGROV1 ovarian is 98.1%; in the assay with OVCAR-3 ovarian, 111%; with HS 578T breast, 94.9%; in the assay with NCI/ADR-RES ovarian, 106%.

As for `CC(=O)c1cccc(O)c1`, the growth with SR leukemia is 90.6%; in the assay on RPMI-8226 leukemia, 105%; in the assay with OVCAR-8 ovarian, 103%; in the assay on OVCAR-5 ovarian it was 96.4%; with OVCAR-4 ovarian, 93.6%; in the assay with SK-OV-3 ovarian, 104%. For the same compound, the growth with IGROV1 ovarian was 106%; in the assay with OVCAR-3 ovarian it was 115%; with HS 578T breast, 96.5%; in the assay with NCI/ADR-RES ovarian, 100%.

In the case of `C1=NCCc2ccccc21`, the growth in the assay with SR leukemia was 97%; in the assay on RPMI-8226 leukemia, 99%; in the assay with OVCAR-8 ovarian it was 99.1%; with OVCAR-5 ovarian, 105%; in the assay on OVCAR-4 ovarian it was 98.7%; with SK-OV-3 ovarian, 93%. Besides, the growth is 105% in the assay with IGROV1 ovarian, 100% in the assay with OVCAR-3 ovarian, 83.8% in the assay on HS 578T breast and 106% with NCI/ADR-RES ovarian.
